# Test results taken from PubChem BioAssay.
# Calls of active or inactive are those of the source.
# Experiments:
# [1] = tested on: PRMT1 (protein arginine N-methyltransferase 1); test: small molecules binding arginine methyltransferase PRMT1 – biochemical, small-molecule microarray, 635 nm fluorescence, primary screen (AID 1088); details: higher = more signal;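 note: binding of Prmt1 protein to compounds spotted on small-molecule microarray slides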
# [2] = growth effects on S. cerevisiae YJM789 – YJM789 clinical isolate, OD600, 24 h, basal, primary screen (AID 1089); details: higher = more signal, called active from +8 up or from −8 down;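 note: growth of clinical yeast isolate S. cerevisiae YJM 789 seeded 1000 cells per well; test concentration not given here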
# [3] = S. pombe growth modifiers, basal conditions – strain 972, OD600, 24 h, no modulator, primary screen (AID 1090);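 note: basal condition with compound alone and no growth modifier present; test concentration not given here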; details: S. pombe 972 growth, higher = more signal, called active from +8 up or from −8 down
# [4] = budding yeast growth modifiers under rapamycin – strain BY4716, OD600, 96 h, primary screen (AID 1091); note: test concentration not given here; details: S. cerevisiae BY4716 + rapamycin, higher = more signal, called active from +8 up or from −8 down
# [5] = biological target: Torsin-1A-interacting protein 2 (Homo sapiens) (UniProt Q8NFQ8); test: small molecules binding lysate-expressed LULL1 – cell lysate, human LULL1 lysate, 635/667 nm fluorescence, primary screen (AID 1092); details: small-molecule microarray, hLULL1 lysate binding, 635 nm fluorescence; higher = more signal;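 note: probe is lysate of COS7 cells overexpressing human LULL1; score merges per-feature 667 nm fluorescence with signal-to-noise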
# [6] = optical density change of DRC41 E. coli – strain DRC41, OD650, 24 h, E. coli filamentation project, primary screen (AID 1093);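 note: MC1000 strain lacking acrAB efflux and sulA so SOS filamentation is blocked; test concentration not given here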; details: E. coli DRC41 growth, higher = more signal, called active from +8 up or from −8 down
# [7] = probe aLefty2 binding to arrayed compounds – biochemical, biotinylated probe, 635/667 nm fluorescence, primary screen (AID 1094); details: small-molecule microarray, higher = more signal;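 note: score merges spot fluorescence near 667 nm with spot signal-to-noise ratio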
# [8] = tested on: Noggin (protein binding on small-molecule microarray); test: small molecules binding Noggin protein – biochemical, 635/667 nm fluorescence, primary screen (AID 1095); details: 635 nm fluorescence, higher = more signal;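 note: score merges 667 nm feature fluorescence with signal to noise over triplicate slides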
# [9] = biological target: Neurogenic locus notch homolog protein 3 (Homo sapiens) (UniProt Q9UM47); test: small molecules binding NOTCH3 protein – biochemical, 635/667 nm fluorescence, primary screen (AID 1096); details: small-molecule microarray, 635 nm fluorescence, higher = more signal
# [10] = probe aEGFR binding to arrayed compounds – biochemical, biotinylated probe, 635/667 nm fluorescence, primary screen (AID 1097); details: small-molecule microarray, higher = more signal;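 note: probe is a biotinylated anti-EGFR antibody binding compounds printed on slides; score combines fluorescence near 667 nm and signal to noise of each spot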
# [11] = tested on: Plasmodium falciparum Sir2 (PF13_0152, Sir2A); test: Plasmodium falciparum Sir2A binding compounds – biochemical, small-molecule microarray, 635 nm fluorescence, primary screen (AID 1098); details: fluorescence 635 nm, higher = more signal;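 note: score merges spot fluorescence intensity with its signal-to-noise ratio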
# [12] = probe aDKK1 binding to arrayed compounds – biochemical, biotinylated probe, 635/667 nm fluorescence, primary screen (AID 1099); details: small-molecule microarray, higher = more signal;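 note: score merges 667nm spot fluorescence with signal to noise across triplicate slides; reference of the scale not given here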
# [13] = probe aCHRDL2 binding to arrayed compounds – biochemical, biotinylated probe, 635/667 nm fluorescence, primary screen (AID 1100); details: small-molecule microarray, higher = more signal
# [14] = change in splice reporter luminescence, either direction, cell-based, HEK293, spliceosome inhibition project, primary screen (AID 1101); details: HEK293 splicing luciferase reporter, 24 h, higher = more signal, called active from +8 up or from −8 down;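 note: HEK293 cells carrying a splicing-competent luciferase reporter gene; test concentration not given here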
# [15] = biological target: Fibroblast growth factor 10 (Homo sapiens) (UniProt O15520); test: compounds binding fibroblast growth factor 10 – biochemical, small-molecule microarray, 635 nm fluorescence, primary screen (AID 1102); details: FGF10 binding, fluorescence 635 nm, higher = more signal
# [16] = tested on: glycogen synthase kinase-3 (GSK3A per assay name; protocol says GSK3B); test: compounds binding glycogen synthase kinase-3 – biochemical, small-molecule microarray, 635 nm fluorescence, GSK3A, primary screen (AID 1103); details: fluorescence 635 nm, higher = more signal; note: the record names both GSK3A and GSK3B
# [17] = biological target: Epidermal growth factor receptor (Homo sapiens) (UniProt P00533); test: compounds binding epidermal growth factor receptor – biochemical, small-molecule microarray, 635 nm fluorescence, primary screen (AID 1104); details: EGFR binding, higher = more signal;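 note: score merges 667 nm emission intensity with spot signal to noise over triplicate slides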
# [18] = biological target: Follistatin-related protein 3 (Homo sapiens) (UniProt O95633); test: compounds binding follistatin-related protein 3 – biochemical, small-molecule microarray, 635 nm fluorescence, primary screen (AID 1105); details: FSTL3 binding, higher = more signal;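 note: score merges emission near 667 nm and signal to noise per printed spot across three slides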
# [19] = biological target: Dickkopf-related protein 1 (Homo sapiens) (UniProt O94907); test: small molecules binding DKK1 protein – biochemical, small-molecule microarray, 635 nm fluorescence scan, primary screen (AID 1106); details: higher = more signal;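 note: score merges emission near 667 nm with signal to noise over three replicate slides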
# [20] = tested on: Inhibin beta A chain (activin A); test: small molecules binding activin A – biochemical, small-molecule microarray, 635 nm fluorescence scan, primary screen (AID 1107); details: INHBA, higher = more signal;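 note: mouse activin A protein probed at 4.33 µg/mL on printed slides; score merges bound-protein fluorescence near 667 nm with spot signal-to-noise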
# Chain of Torsin-1A-interacting protein 2 (Homo sapiens) (Q8NFQ8 whole entry, looked up): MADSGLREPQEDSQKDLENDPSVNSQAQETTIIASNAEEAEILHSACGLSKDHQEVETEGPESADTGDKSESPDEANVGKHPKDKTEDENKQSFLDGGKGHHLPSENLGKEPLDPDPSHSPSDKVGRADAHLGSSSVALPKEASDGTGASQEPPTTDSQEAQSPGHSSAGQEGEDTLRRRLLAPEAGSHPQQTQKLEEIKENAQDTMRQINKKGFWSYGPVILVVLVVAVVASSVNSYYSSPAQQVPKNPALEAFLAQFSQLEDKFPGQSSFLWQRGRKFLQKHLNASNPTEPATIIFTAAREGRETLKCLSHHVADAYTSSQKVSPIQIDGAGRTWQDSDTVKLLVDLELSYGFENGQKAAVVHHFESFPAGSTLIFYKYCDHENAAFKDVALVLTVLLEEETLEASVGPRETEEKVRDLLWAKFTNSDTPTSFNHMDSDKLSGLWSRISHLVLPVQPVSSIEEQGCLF
# Chain of Neurogenic locus notch homolog protein 3 (Homo sapiens) (Q9UM47 whole entry, looked up): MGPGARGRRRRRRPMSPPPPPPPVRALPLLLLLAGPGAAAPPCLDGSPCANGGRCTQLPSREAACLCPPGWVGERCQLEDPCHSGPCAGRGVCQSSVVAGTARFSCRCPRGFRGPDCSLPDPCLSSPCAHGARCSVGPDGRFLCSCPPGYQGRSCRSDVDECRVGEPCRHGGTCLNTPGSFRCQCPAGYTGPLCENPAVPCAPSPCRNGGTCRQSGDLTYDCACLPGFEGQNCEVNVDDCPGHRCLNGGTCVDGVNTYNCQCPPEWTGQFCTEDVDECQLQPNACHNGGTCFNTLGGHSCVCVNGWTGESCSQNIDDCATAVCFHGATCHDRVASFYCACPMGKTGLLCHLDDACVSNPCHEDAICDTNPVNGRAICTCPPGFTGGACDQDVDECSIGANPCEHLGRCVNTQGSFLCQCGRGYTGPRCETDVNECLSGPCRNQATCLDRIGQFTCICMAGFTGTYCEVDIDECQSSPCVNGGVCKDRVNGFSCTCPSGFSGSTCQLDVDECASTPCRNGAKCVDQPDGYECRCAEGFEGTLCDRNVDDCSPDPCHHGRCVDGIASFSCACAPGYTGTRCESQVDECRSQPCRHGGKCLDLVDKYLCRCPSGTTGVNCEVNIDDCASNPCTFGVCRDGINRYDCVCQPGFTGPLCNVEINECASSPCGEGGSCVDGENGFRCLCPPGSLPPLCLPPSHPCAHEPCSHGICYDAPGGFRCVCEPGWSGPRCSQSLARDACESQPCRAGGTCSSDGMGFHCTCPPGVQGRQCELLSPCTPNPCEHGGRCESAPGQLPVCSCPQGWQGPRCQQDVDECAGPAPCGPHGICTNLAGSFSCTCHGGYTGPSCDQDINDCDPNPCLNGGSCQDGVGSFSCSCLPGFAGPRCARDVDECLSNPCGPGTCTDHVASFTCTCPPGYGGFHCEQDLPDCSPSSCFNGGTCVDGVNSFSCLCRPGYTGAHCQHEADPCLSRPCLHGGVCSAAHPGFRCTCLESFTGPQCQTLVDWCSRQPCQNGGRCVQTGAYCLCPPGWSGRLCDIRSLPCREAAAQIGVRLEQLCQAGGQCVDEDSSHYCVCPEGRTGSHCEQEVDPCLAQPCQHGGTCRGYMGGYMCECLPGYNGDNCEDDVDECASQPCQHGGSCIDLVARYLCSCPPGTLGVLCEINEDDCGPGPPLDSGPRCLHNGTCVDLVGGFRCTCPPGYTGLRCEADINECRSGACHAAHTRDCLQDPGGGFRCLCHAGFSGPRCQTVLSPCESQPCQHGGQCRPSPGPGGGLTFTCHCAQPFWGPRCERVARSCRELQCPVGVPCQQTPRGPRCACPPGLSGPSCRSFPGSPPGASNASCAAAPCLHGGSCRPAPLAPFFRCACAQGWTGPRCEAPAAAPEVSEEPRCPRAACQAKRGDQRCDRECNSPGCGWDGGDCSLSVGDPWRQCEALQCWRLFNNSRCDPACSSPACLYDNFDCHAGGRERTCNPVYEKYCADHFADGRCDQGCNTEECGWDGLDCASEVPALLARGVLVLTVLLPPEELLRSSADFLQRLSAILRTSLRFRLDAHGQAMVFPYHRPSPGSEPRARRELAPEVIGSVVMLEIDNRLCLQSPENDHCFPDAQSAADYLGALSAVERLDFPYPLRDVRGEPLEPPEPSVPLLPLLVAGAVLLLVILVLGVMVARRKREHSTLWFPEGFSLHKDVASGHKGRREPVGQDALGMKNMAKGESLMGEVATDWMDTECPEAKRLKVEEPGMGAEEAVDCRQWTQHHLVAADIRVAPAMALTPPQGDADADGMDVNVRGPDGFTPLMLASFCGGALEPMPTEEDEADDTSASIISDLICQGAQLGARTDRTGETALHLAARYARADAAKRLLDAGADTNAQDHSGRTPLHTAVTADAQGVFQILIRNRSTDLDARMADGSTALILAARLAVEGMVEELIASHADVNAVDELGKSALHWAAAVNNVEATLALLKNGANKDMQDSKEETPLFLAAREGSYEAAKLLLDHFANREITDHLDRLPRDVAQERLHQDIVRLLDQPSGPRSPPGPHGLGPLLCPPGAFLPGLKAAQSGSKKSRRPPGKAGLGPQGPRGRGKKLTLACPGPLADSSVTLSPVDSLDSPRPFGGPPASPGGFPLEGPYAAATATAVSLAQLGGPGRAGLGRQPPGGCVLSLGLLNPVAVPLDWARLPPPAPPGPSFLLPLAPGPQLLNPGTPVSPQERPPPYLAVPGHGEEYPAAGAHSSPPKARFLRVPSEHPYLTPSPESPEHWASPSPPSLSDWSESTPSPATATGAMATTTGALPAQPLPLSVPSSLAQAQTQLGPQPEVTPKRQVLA
# Chain of Fibroblast growth factor 10 (Homo sapiens) (O15520 whole entry, looked up): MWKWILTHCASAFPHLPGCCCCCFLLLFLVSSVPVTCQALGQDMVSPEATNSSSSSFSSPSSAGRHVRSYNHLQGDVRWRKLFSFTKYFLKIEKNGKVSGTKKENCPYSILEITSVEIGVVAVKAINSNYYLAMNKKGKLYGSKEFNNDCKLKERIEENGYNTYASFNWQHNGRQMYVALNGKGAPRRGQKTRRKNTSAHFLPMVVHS
# Chain of Dickkopf-related protein 1 (Homo sapiens) (O94907 whole entry, looked up): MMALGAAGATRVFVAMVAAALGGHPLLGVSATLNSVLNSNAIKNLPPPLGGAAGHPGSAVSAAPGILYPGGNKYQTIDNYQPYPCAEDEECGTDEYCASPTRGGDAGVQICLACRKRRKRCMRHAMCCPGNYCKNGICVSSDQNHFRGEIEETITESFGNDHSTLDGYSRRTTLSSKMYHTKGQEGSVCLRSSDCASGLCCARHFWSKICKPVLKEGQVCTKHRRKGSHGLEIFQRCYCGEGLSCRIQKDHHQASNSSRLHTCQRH
# Chain of Epidermal growth factor receptor (Homo sapiens) (P00533 whole entry, looked up): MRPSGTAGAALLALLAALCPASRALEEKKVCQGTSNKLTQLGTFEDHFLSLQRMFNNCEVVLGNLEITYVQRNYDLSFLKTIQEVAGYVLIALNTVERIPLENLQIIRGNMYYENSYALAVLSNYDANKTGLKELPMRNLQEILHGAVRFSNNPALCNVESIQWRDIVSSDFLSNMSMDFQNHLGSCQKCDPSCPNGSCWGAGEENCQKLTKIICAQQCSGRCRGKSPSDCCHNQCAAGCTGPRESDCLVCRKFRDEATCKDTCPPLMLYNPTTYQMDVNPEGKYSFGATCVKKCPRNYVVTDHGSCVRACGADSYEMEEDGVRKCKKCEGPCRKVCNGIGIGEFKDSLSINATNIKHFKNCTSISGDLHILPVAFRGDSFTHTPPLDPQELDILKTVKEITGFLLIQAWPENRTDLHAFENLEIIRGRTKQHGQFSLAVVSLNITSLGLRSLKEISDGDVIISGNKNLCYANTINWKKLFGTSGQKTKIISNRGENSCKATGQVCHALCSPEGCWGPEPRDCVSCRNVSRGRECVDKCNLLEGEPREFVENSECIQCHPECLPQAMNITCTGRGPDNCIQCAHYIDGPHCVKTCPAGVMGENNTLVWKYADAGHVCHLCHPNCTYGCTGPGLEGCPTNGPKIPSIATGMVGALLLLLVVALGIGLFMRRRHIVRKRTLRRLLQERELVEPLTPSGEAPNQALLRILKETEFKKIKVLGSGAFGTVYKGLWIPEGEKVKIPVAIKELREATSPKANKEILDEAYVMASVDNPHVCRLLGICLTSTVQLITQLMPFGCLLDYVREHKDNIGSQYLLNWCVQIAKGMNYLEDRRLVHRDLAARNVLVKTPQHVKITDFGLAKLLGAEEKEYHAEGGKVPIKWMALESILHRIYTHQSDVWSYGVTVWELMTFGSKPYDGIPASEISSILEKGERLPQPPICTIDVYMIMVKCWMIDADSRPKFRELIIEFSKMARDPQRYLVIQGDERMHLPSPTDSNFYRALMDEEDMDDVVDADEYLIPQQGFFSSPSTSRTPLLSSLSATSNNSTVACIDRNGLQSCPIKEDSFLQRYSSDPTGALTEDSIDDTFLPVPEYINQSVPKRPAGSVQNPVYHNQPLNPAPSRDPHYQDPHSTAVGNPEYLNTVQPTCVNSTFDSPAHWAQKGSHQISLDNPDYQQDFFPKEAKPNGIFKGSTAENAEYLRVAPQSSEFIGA
# Chain of Follistatin-related protein 3 (Homo sapiens) (O95633 whole entry, looked up): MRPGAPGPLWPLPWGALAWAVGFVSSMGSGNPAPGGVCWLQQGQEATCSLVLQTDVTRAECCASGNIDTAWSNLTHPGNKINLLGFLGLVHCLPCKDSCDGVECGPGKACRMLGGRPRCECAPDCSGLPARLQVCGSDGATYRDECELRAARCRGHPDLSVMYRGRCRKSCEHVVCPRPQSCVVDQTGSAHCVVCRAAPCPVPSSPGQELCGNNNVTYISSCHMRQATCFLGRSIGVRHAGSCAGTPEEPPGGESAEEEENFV
SMILES,composite z-score [1],z-score [2],z-score [3],z-score [4],composite z-score [5],z-score [6],composite z-score [7],composite z-score [8],composite z-score [9],composite z-score [10],composite z-score [11],composite z-score [12],composite z-score [13],z-score [14],composite z-score [15],composite z-score [16],composite z-score [17],composite z-score [18],composite z-score [19],composite z-score [20]
CCOC(=O)[C@H](Cc1ccccc1)NC(=O)CCC1CC(OC(=O)NCc2ccc3c(c2)OCO3)CC2(CCCC(COC(=O)NCC3CCCCC3)O2)O1 (stereo not given in full),1.55,-0.827 (inactive),0.455 (inactive),-0.38 (inactive),2.62,-0.201 (inactive),-0.157,0.742,1.11,0.0632,0.599,-0.151,-0.5,-0.481 (inactive),0.802,1.27,0.44,1.05,0.655,-0.0031
COC(=O)CC=C[C@@H](C)[C@@H](C=NO[C@@H](C)c1cc(-c2c(C)cc(C)cc2C)no1)OC,-1.43,-0.0365 (inactive),-0.875 (inactive),0.599 (inactive),-1.2,-0.622 (inactive),-0.047,-0.119,-0.75,-0.419,-0.677,0.237,1.07,-1.2 (inactive),-1.72,-1.19,-1.81,-1.67,-2.42,-0.2
Cn1cccc1C(O)C1C=CC2C(=O)NC(=O)C2N1Nc1ccccn1 (stereo not given),0.408,0.0886 (inactive),1.23 (inactive),0.0533 (inactive),-0.503,-0.975 (inactive),-0.19,-0.0645,-0.929,0.0865,0.71,0.0275,0.0176,1.36 (inactive),-0.121,-0.0788,0.459,0.533,0.133,1.49
C[C@@H](c1ccccc1)N1C(=O)[C@H]2[C@H]3[C@H](O)[C@H](O)CC(=NNC(=O)OCc4ccccc4)[C@H]3CC[C@H]2C1=O,-0.26,0.547 (inactive),0.408 (inactive),0.698 (inactive),0.71,0.687 (inactive),0.2,0.124,-0.246,0.229,-0.0979,0.24,0.794,0.373 (inactive),0.0359,-0.354,0.191,-0.461,-0.415,0.0683
CCOC(=O)NN=C1C[C@@H](O)[C@@H](O)[C@@H]2[C@@H]3C(=O)N(C4CCCCC4)C(=O)[C@@H]3CC[C@@H]12,-0.319,-1.33 (inactive),-0.895 (inactive),-0.495 (inactive),0.156,0.637 (inactive),-0.028,0.257,0.324,-0.0329,0.104,-0.192,-0.499,1.06 (inactive),0.534,0.132,0.34,0.297,0.476,0.212
